# Screen size: about 69,000 compounds; about 8,600 (12%) showed an effect of 50% or more. This is one part of a sample in which strong results are shown more often than they occur.
# Test system: Plasmodium berghei
# Assay: Screen against P. berghei liver stage (PbLuc), transformed with Luciferase, at 10uM
# Format: functional, HepG2
# Conditions: tested at 10 uM
row,SMILES,INHIBITION
1,FC(F)Oc1ccccc1CN1CCCC(c2nccn2CC2CC2)C1 (centres undefined),74.5%
2,CN1CC(c2ccccc2)CC12CCN(C(=O)c1cncc(Cl)c1)CC2 (centres undefined),8.47%
3,CC(C)Oc1ncccc1CNC(=O)c1cnccn1,7.12%
4,O=C(c1ccco1)N1CCCC(c2cc(C(F)(F)F)n3ncnc3n2)C1 (centres undefined),60.4%
5,Cc1nc(CN2CCOCC2c2[nH]ncc2C)cs1 (centres undefined),8.335%
6,CC(C)n1c2ccccc2c2c1cc(C(=O)NCCO)n2C(=O)N(C)C,55.7%
7,CC(C)(C)c1nnc(CN2CCOC(Cn3cncn3)C2)o1 (centres undefined),40.3%
8,O=C(c1ccoc1)N1CCN(Cc2ccccc2F)CC1,18.3%
9,CC(C(=O)Nc1ccc(N2CCCC2)nc1)n1cccn1 (centres undefined),9.54%
10,Clc1cccc(C(CNCc2cccnc2)N2CCOCC2)c1 (centres undefined),23.2%
11,Cc1ccc(NC(=O)c2nc3c(s2)CCCN3C(C)C)cn1,63.5%
12,CC(C)c1n[nH]c(C2CN(C(=O)COCC(F)(F)F)CCO2)n1 (centres undefined),31.6%
13,COc1ccc(Oc2ncccc2NC(=O)N2CCOCC2)cc1,55.5%
14,CS(=O)(=O)NCc1cncc2c1CCN(CC1CCOC1)C2 (centres undefined),53.4%
15,CCOc1cc(CNc2nnn(C)n2)ccc1OCc1ccc(Cl)cc1,63.1%
16,Cc1ccccc1CC(=O)N(C)C1CCN(c2ccccn2)CC1,42.9%
17,CS(=O)(=O)NC[C@H]1OC[C@@H]2CCN(Cc3ccc(F)cc3)C[C@@H]21,-16.2%
18,OCCN1CCN(Cc2cc3c(cc2Br)OCCO3)CC1,31.5%
19,Cn1cnc(S(=O)(=O)NCCN2CCCCCC2)c1Cl,31.2%
20,Cc1cc(NC2CCc3ncnn3C2)n2nc(C(F)(F)F)nc2n1 (centres undefined),26.9%
21,CC(C)Cc1noc(CN2CCN(CCOc3ccc(Cl)cc3)CC2)n1,79.9%
22,COCCc1noc(CN2CCCC(Cn3cncn3)C2)n1 (centres undefined),-0.96%
23,CC(C)(C)OC(=O)N1CCN(C(=O)CCn2cccn2)CC1,38.05%

row,SMILES,INHIBITION
1,FC(F)COc1ccccc1NCc1nnsc1Cl,8.9%
2,c1cnc(NCc2nnn3c2CN(CC2CC2)CCC3)nc1,10.6%
3,COc1ccc(CN2CC[C@@H](O)[C@@H]2Cc2cnn(C)c2)cc1,33.4%
4,Cc1nnc(-c2cccc(C#N)c2)n1C1CCCN(C(C)C)C1=O (centres undefined),-18.9%
5,COC(=O)CCNC(=O)c1nnn(-c2ccc(C)cc2)c1C1CC1,49.8%
6,CCOC(C)C(=O)NCc1ccc(N(C)C)cc1 (centres undefined),-25.9%
7,CCS(=O)(=O)N1CCC2(CC1)CN(c1ccsc1)C(=O)CO2,54.4%
8,Cc1cc(C)n(C2CCCN(C(=O)c3ccc(F)c(F)c3)C2)n1 (centres undefined),18.7%
9,Cc1cc(C(=O)NCc2c(C)nn(C)c2C)nc(N2CCCC2)n1,-31.4%
10,CC(=O)Nc1cccc(Cn2nc(C)nc2C)c1,39.7%
11,CN(Cc1ccncc1)C1COC2(CCN(c3ncc(F)cn3)CC2)C1 (centres undefined),37.8%
12,CC1CCCN(CCNC(=O)c2ccn(-c3ccccc3)n2)C1 (centres undefined),29.4%
13,COCCc1noc(-c2cc(Cl)c3c(c2)OCCCO3)n1,-119%
14,Cc1cc(N(C)C)nc(N2CCn3c(nnc3C(C)C)C2)n1,52.2%
15,CCn1cc(S(=O)(=O)Nc2nc3c(s2)CC(C)CC3)cn1 (centres undefined),11.7%
16,CCOc1cc(/C=C/c2ncc(C(=O)O)s2)ccc1O,-6.62%
17,Cc1cc(S(=O)(=O)NC(=O)CCc2cncc(F)c2)c(C)s1,24.3%
18,Cc1cc(C2CCC2)nc(N2CCC3(CCCN(C)C3=O)C2)n1 (centres undefined),-14.3%
19,O=C(c1ccco1)N1CCN2C[C@H](OCc3cccnc3)C[C@H]2C1,12.4%
20,Cc1ccc(OCC(C)NC(=O)CN(C)c2ccc(C#N)cn2)cc1 (centres undefined),8.38%
21,Cc1cc(NCCN2CCNC2=O)nc2cc3c(cc12)CCC3,59.5%
22,N#Cc1ccc(CNC(=O)C2=NN(c3ccccc3)C(=O)CN2)cc1,-72.2%
23,CSc1cc2c(cc1NC(=O)NCC(=O)N(C)C)OCCO2,35.9%

row,SMILES,INHIBITION
1,CC(NC(=O)Cn1cccn1)c1ccc2c(c1)OCCO2 (centres undefined),41.5%
2,O=C(Nc1cccnc1)[C@H]1C[C@H]2OCC[C@H]2N(C(=O)c2ccsc2)C1,3.41%
3,O=S(=O)(N1CCCC1)N1CC(c2ccnc(Nc3ccccn3)n2)C1,26.7%
4,CCc1nc(C2CCCN2C(=O)c2cc(C3CC3)[nH]n2)no1 (centres undefined),9.32%
5,Cc1cc(C(=O)N2CCN(c3nc4c(C(C)C)cccc4s3)CC2)no1,90.4%
6,CCOC(C)C(=O)NCCNS(C)(=O)=O (centres undefined),19.3%
7,CCc1cnc(CNC(=O)NCCc2ccc(O)cc2)s1,71.1%
8,CC(C)c1nc(CN2CCN(C(C)c3nc(C4CC4)no3)CC2)no1 (centres undefined),13.5%
9,Cc1nn(-c2ncnc3[nH]cnc23)c2c1C(C(C)C)CC(=O)N2 (centres undefined),-21.2%
10,Cc1c(C(C)N)cnn1-c1cccc2ccccc12 (centres undefined),7.24%
11,CC(Cn1cncn1)NCc1ccc2nonc2c1 (centres undefined),12%
12,CC(NCC(=O)N1CCc2sccc2C1)c1ccccc1F (centres undefined),14.9%
13,c1ccc(CCN2CCCC2c2cccc(Nc3nccs3)n2)cc1 (centres undefined),69.2%
14,COCCOc1ccc(F)cc1NCc1nc2ccccc2n1C,-3.12%
15,O=C1[C@@H]2CC[C@@H](CN(S(=O)(=O)c3ccccc3)C2)N1Cc1cscn1,25.1%
16,CCn1ccc(NC(=O)c2cc(C)on2)n1,-9.21%
17,Cc1ccc(C)c(C(=O)N2CCN(C(=O)Cc3ccccn3)CC2)c1,29.7%
18,COc1c(C)cnc(CN2CCCCC2Cn2nc(C)nc2C)c1C (centres undefined),6.14%
19,Cc1nc(-c2ccoc2)n(CC(=O)N(C)CC(C)C)c1C,50%
20,CSCCCNC(=O)c1coc(Cn2cnc3ccccc32)n1,25.1%
21,Cn1cc(-c2nc3c(cc2C(=O)O)CCN(C(=O)C2CC2)CC3)cn1,-27.1%
22,CCN1CC[C@@]2(C(=O)Nc3ccccc3)CCN(S(C)(=O)=O)CC[C@@H]12,35.8%
23,CCCc1noc(CCC(=O)Nc2cc(C(F)(F)F)c[nH]c2=O)n1,52.2%

# From ChEMBL document CHEMBL4513216, “Probing the Open Global Health Chemical Diversity Library for Multistage-Active Starting Points for Next-Generation Antimalarials” (ACS Infect Dis, 2020)
